IP6K1 inh = Primary qHTS assay for small molecule inhibitors of Inositol hexaphosphate kinase 1 (IP6K1); Inositol hexakisphosphate kinase 1 (Homo sapiens), Q92551; IP6K1 kinase, ADP-Glo luminescence, 2 h; active compounds read low; activity change, % (series mostly up to about 58 µM); 0.81% of 140,000 active; AID 1645851, 2021; in the data active = activity change below about -25%
Target sequence (Q92551 whole entry, looked up): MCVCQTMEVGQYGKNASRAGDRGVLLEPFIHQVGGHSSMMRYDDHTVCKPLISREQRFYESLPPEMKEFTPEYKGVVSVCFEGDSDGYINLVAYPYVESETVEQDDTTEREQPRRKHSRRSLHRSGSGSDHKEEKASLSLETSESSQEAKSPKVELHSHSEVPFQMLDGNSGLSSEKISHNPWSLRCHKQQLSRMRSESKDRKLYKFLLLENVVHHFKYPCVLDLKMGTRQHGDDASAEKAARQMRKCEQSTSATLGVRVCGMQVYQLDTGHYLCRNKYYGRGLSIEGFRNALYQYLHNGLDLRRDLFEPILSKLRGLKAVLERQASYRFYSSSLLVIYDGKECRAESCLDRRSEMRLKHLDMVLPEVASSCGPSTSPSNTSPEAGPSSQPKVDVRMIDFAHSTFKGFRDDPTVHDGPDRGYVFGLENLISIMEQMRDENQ
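ADP-Glo luminescence measures ADP made by human IP6K1 during a 2 h RT reaction with ATP/IP6 (mix at 1.3 mM/130 uM); top library doses 57.5 and 19.1 uM final.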
SNCA viab count = GF-AFC viability counterscreen for inhibitors of alpha-synuclein gene (SNCA) expression | HEK-293-SNCA-luc viability, GF-AFC fluorescence, 24 h | Potency, µM (highest dose often 57.1 µM), without a hit: top-dose activity change, negative = cytotoxicity, actives largely listed as cytotoxic | 0.12% of 150,000 active | AID 1671193, 2021;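 note: potency is the fitted concentration of half-maximal effect; 0% = DMSO-treated cells and -100% = medium-only wells without cells; nearly all actives have a fitted effect of over 30% in size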
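HEK-293-SNCA-luc cells (1500/well) plated 24 h, then exposed 24 h to a dilution series; GF-AFC added 30 min at 37C, fluorescence 405/540 nm; normalised to medium-only and DMSO wells, Hill fit.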
HEK cytotox = Cytotoxic Profiling in HEK 293 Cell Line of Diverse Libraries Using Quantitative High-Throughput Screening; HEK 293 viability, ATP luminescence (CellTiter-Glo), 48-72 h; Potency, µM (doses to about 115 µM), inactives show at the top dose activity change, negative = cytotoxicity, usual class: inhibitors; 6.6% of 94,000 active; note: potency is the fitted concentration of half-maximal effect; nearly all actives have a fitted effect of over 60% in size
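Read-out: CellTiter-Glo ATP luminescence. Cells: HEK 293, 250 cells/well. Exposure: 48 or 72 hr, 37 degree Celsius.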
SNCA expr inhib = Primary qHTS assay for inhibitors of alpha-synuclein gene (SNCA) expression. HEK-293 SNCA-luciferase knock-in, luminescence, 24 h. Potency, µM (doses to about 57.2 µM), without a hit: at the highest dose activity change, negative = inhibition, usual class: inhibitors. 0.17% of 140,000 active. AID 1671194, 2021;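 note: potency is the fitted concentration of half-maximal effect; plate controls were DMSO cells for no effect and cell-free wells for full effect; nearly all actives have a fitted effect of over 45% in size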
NIH3T3 tox = Cytotoxic Profiling in NIH 3T3 Cell Line of Diverse Libraries Using Quantitative High-Throughput Screening. Potency, µM (doses to about 96.7 µM), without a hit: at the top dose activity change, negative = cytotoxicity, actives largely listed as inhibitors. NIH 3T3 viability, CellTiter-Glo ATP luminescence, 48-72 h. 4.3% of 94,000 active. AID 1345082, 2018; note: potency is the fitted concentration of half-maximal effect; nearly all actives have a fitted effect of over 55% in size
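Luminescent ATP readout (CellTiter-Glo, 10 min RT) after 48 or 72 hr compound exposure of NIH 3T3 cells seeded at 400 cells/well in 1536-well format; quantitative HTS.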
Luciferase inh = Firefly luciferase inhibition profiling of diverse chemical library using quantitative high-throughput screening. Luciferin 4-monooxygenase (Photinus pyralis), P08659. purified P. pyralis luciferase, luminescence, biochemical. Potency, µM (top dose mostly 115 µM), usual class: inhibitors. 2.5% of 76,000 active; note: potency is the fitted concentration of half-maximal effect; nearly all actives have a fitted effect of over 65% in size
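FLuc 10nM, D-luciferin 10uM, ATP 10uM, Mg acetate 10mM, Tris acetate pH 7.5, Tween/BSA; cpd qHTS; enzyme added last; CCD luminescence.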
Starred values were filed as active, the others as inactive; i = inactive; ? = inconclusive; . = not tested or not shown; [ ] = another dose, or the depositor's remark. This is a sample that favours compounds with a hit; in the whole collection about 7.3% have one here. Unless noted, calls come from the whole dose curve; as a rule, active = well fitted curve in the direction sought with a large enough effect; inconclusive = small, poorly fitted or top-dose-only effect, or another doubt; inactive = no such curve, though single readings can be large; an effect the other way counts as inactive or inconclusive. Unless noted, % is set by controls: 0 for no effect and ±100 for the full control effect.

SMILES	IP6K1 inh	SNCA viab count	HEK cytotox	SNCA expr inhib	NIH3T3 tox	Luciferase inh
CCOc1ccc2c(n1)CCN(C(=O)c1ccncc1)C2	-7	3%[12.5 µM]	-2%	2%	-4%	i
CN(Cc1ccccc1)C(=O)Cc1ccc(N(Cc2cccc(F)c2)C(=O)c2ccco2)cc1	-2	-2%	?	-11%	35µM*	i
CCNC(=O)CCc1c(C)nn(-c2cccc(C)c2)c1Oc1ccccc1	1	-6%	?	-7%	?	i
Cc1ccc(C)c(NC(=O)[C@H]2CCC[C@H]2NC(=O)c2ccncc2)c1	-1	-6%	1%	-22%	i	i
CC1=C(C)C(=O)OC(C(C)C2CCC3C4C5OC5C5(O)CC(OC6OC(CO)C(OC7OC(C)C(O)C(O)C7O)C(O)C6O)CC(O)C5(C)C4CCC23C)C1 (centres undefined)	-4	8%[23.9 µM]	.	.	.	.
O=C(NCCc1ccccn1)c1nc(-c2ccccc2)cc2[nH]ccc12	-4	?	79µM*	7%[87.6 µM]	?	?
Cc1ccc(NC(=O)N2CCc3c(C(=O)NC(C)C)cccc32)cc1	6	3%	?	?	?	0.32µM*
O=C(Cc1ccc(Cl)cc1)N1CCC(c2n[nH]c(=O)n2-c2ccccc2)CC1	15	-2%	-2%	-21%	32µM*	i
O=C(NCc1ccc(Cl)cc1)c1ccc2nnc(C3CCCC3)n2c1	-2	7%	?	-8%	32µM*	.
COCCNC(=O)c1cc(-c2ccccc2F)cc2c1OCCN2Cc1cccnc1	-15	?	?	-15%[87.6 µM]	89µM*	i
CN(C)C[C@@H]1CN(c2ccncn2)C[C@H]1NC(=O)Cc1c(F)cccc1Cl	-12	0%	3%	6%	-7%	i
Cc1cnc(CCNC(=O)C2(c3ccccc3)CC2)n1C1CCCCCC1	-2	-8%	40µM*	-18%	?	i
CC(C)CCN1CCC(N2CCN(C(=O)c3ccc(F)cc3F)CC2)C1=O (centres undefined)	10	5%	i	-11%	i	i
COc1ccc(-c2ccc3nc(-c4ccc(F)c(C)c4)oc3c2)c(OC)c1OC	-19	-1%	89µM*	7%	-20%	?
CCNC(=O)N1CC(Oc2cccc(-c3nc(-c4ccccc4)no3)c2)C1	4	-7%	35µM*	-11%	?	i
Cn1ncc2c(C(=O)NCc3cccs3)cc(-c3ccc(C(F)(F)F)cc3)nc21	-5	.	35µM*	.	?	.
N=c1nc(N2CCCCC2)cc(N)n1O	-14	-2%	.	-9%	.	.
O=C(N[C@H]1CCN2C(=O)c3cc(-c4ccccc4)ccc3NC(=O)[C@H]12)c1cccc(F)c1	-14	-18%[87.6 µM]	89µM*	11%[87.6 µM]	?	?
CC(=O)Nc1ccc(S(=O)(=O)N[C@H]2CO[C@H]3[C@@H]2OC[C@H]3OC(=O)Nc2ccc(Oc3ccccc3)cc2)cc1	8	-13%	?	-25%	?	i
NS(=O)(=O)c1ccc(CCNC(=O)c2cc(-c3ccc[nH]3)n[nH]2)cc1	25	3%	0%	5%	i	i
O[C@@H]1C[C@@H](c2nc(-c3ccc4c(c3)OCO4)no2)N(CC2CCCCC2)C1	12	-18%[87.6 µM]	89µM*	57%[87.6 µM]	89µM*	?
O=C(c1ccc(CCC2COc3ccccc3O2)cc1)N1CCCCC1 (centres undefined)	7	-6%	?	25%	?	35µM*
c1cc(-c2ccco2)cc(-c2nc(C3CCOC3)no2)c1 (centres undefined)	-3	-6%	-9%	26%	?	45µM*
COCCNC(=O)C1(F)CCN(C(=O)c2ccnn2C)CC1	1	0%	-6%	22%	4%	.
Cn1nc(C2CCCC2)cc1NC(=O)C1CCCC1	-5	10%[87.6 µM]	-6%[172 µM]	65%[87.6 µM]	-16%[138 µM]	.
SMILES	IP6K1 inh	SNCA viab count	HEK cytotox	SNCA expr inhib	NIH3T3 tox	Luciferase inh
CNC(=O)CCn1ncc2cc(OC3CCc4cccc(-c5ccccc5F)c43)ccc21 (centres undefined)	-7	?	?	?	50µM*	i
Cc1ccc2nc3n(c2c1)[C@@H](CNCc1ccc2c(c1)OCO2)COC3	20	-14%[87.6 µM]	?	-7%[87.6 µM]	?	i
COc1ccc(C(=O)NC2CCN(C(=O)N3CC4CC(C3)[C@H]3CCCC(=O)N3C4)CC2)c(OC)n1 (some centres undefined)	2	-5%	-8%	2%	-5%	i
Cc1cc(C)cc(C(=O)NC2CCN(c3cc(-c4ccc(F)cc4)[nH]n3)C2)c1 (centres undefined)	1	?	?	?	45µM*	i
Cn1nc(C2CCCN(C(=O)c3ccoc3)C2)n(C2CCCC2)c1=O (centres undefined)	5	-1%	2%	?	-15%	.
Cc1ccc(-n2c(C3CCN(C(=O)c4ccc(F)c(Cl)c4)CC3)n[nH]c2=O)cc1	-7	1%	-2%	-16%	13µM*	i
Cc1cc(=O)n(CC(=O)Nc2ccc(F)c(Cl)c2)c(N2CCOCC2)n1	14	-17%	?	-11%	-15%	i
N[C@H]1CO[C@H]2[C@@H]1OC[C@@H]2n1cc(-c2ccccn2)nn1	-18	-12%[87.6 µM]	126µM*	-13%[87.6 µM]	?	i
O=C(Nc1ccc(F)cc1)c1nc2sccn2c1-c1ccc(C(F)(F)F)cc1	8	2%	?	-24%	?	.
CCOCCNC(=O)c1cc(-c2cccc(OC)c2)nc2c1cnn2C	-14	.	?	.	?	.
O=C(Nc1cccc(F)c1)N1CCc2nnc(C3CC3)n2CC1	-11	3%	2%	-15%	-4%	i
CC(=O)NC1(C)CCN(Cc2cccc(-c3cccc(Cl)c3)c2)C1 (centres undefined)	5	8%[87.6 µM]	79µM*	94%[87.6 µM]	?	?
